Source: PubChem BioAssay AID1569 (National Center for Advancing Translational Sciences (NCATS), 2009)
Inconclusive results are not listed. Activity calls are given as the source filed them. The call rests on the fitted dose curve; in most records, active means well fitted inhibition curve with a large enough effect; inconclusive means small, poorly fitted or top-dose-only effect, or effect the other way, or another doubt; inactive means no such curve, though single readings can be large or run the other way.

test: Confirmation Concentration-Response Assay for lipid storage modulators; conditions: Drosophila S3 cells, lipid droplet BODIPY/CellTracker ratio, 18-24 h; series mostly up to 46.1 µM; further: nearly all actives have a fitted effect of over 80% in size
Outline: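 Cells at 5,000/well received compound as a titration plus oleic acid (added as 400 uM solution) and were incubated 18–24 h at 24 °C. BODIPY 493/503 lipid signal and CellTracker Red cell count were read by 488-nm laser-scanning cytometry. Activity was normalised to 20 uM Triacsin C.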
Potency means the concentration at half of the fitted maximal effect.

Q: Which Potency does the source give for COc1ccccc1Nc1nnc(SCC(=O)Nc2nc(-c3ccc(F)cc3)cs2)s1 here?
A: Its Potency is 705 nM (active).

Q: Which Potency does the source give for CCOc1ccc(CCNC(=O)CN2C(=O)NC3(CCCCC3C)C2=O)cc1OCC (stereo unspecified) here?
A: The Potency was “inactive”.

Q: With Cc1cccc(-n2ncc3c2CCCC3NC(=O)Cc2c(C)noc2C)c1C (stereo unspecified) as the compound, how does the Potency read?
A: The Potency was 14100 nM (active).

Q: Which Potency does the source give for COc1ccc(CC(=O)NCCc2ccc(OC)c(OC)c2)cc1 here?
A: The Potency was “inactive”.

Q: Which Potency does the source give for COc1ccc2c(c1)c1nnc(SCC(=O)N3C(C)CCCC3C)nc1n2C (stereo unspecified) here?
A: The Potency was 3530 nM (active).

Q: With COc1cccc2cc(-c3nnc(SCC(=O)Nc4nc(C)cs4)n3C)oc12 as the compound, how does the Potency read?
A: The Potency was 1990 nM (active).

Q: Which Potency does the source give for COC(=O)c1ccc(C(=O)NC2CCCc3c2cnn3-c2ccccc2F)nc1 (stereo unspecified) here?
A: The Potency was 177 nM (active).

Q: With CCn1c(COc2ccc(Cl)cc2)nnc1SCC(=O)Nc1ccc2c(c1)OCCO2 as the compound, how does the Potency read?
A: The Potency was 11200 nM (active).

Q: Which Potency does the source give for COc1ccc(-c2cnc(SCC(=O)Nc3nc(C(C)(C)C)cs3)n2Cc2ccco2)cc1 here?
A: Its Potency is 705 nM (active).

Q: For CCCCCCCCn1c(=O)c(C(=O)OC)c(N)c2ccccc21, which Potency is on record?
A: The Potency was 7910 nM (active).

Q: For CCCCNc1cc(C)nc(NCc2ccccc2)n1, which Potency is on record?
A: The Potency was 7910 nM (active).

Q: Which Potency does the source give for CCOc1ccc(CCNC(=O)COC(=O)c2ccc(OC(C)C)cc2)cc1OCC here?
A: Its Potency is 158 nM (active).

Q: For O=C(NC1CCCc2c1cnn2-c1cc(F)cc(F)c1)c1cc[n+]([O-])cc1 (stereo unspecified), which Potency is on record?
A: Its Potency is “inactive”.

Q: With CC1CCCCN1c1ccc(N)cc1C(N)=O (stereo unspecified) as the compound, how does the Potency read?
A: The Potency was “inactive”.

Q: With COc1ccc(CCNC(=O)CSc2nc3[nH]ncc3c(=O)n2-c2ccc(Cl)cc2Cl)cc1OC as the compound, how does the Potency read?
A: Its Potency is “inactive”.

Q: For COc1ccc(OC)c(NC(=O)CSc2ncnc3c2cnn3-c2ccccc2Cl)c1, which Potency is on record?
A: Its Potency is 1770 nM (active).

Q: With COc1ccc(CCNC(=O)COc2ccc(-c3ccccc3)cc2)cc1OC as the compound, how does the Potency read?
A: Its Potency is “inactive”.

Q: With CC(=O)c1cc(-c2ccccc2)n(CC(=O)N2CCC(C)CC2)c1C as the compound, how does the Potency read?
A: Its Potency is 1580 nM (active).

Q: With COc1nc(Nc2nc3ccccc3c(=O)[nH]2)nc2ccc(C)cc12 as the compound, how does the Potency read?
A: Its Potency is 2170 nM (active).

Q: Which Potency does the source give for COc1cc2c(cc1NC(=S)NC(=O)c1c(OC)cccc1OC)oc1ccccc12 here?
A: The Potency was 2170 nM (active).

Q: For c1ccc(-c2cnn3c(-c4ccccc4)c(-c4ccccc4)nc3n2)cc1, which Potency is on record?
A: Its Potency is 3150 nM (active).

Q: With COC(=O)c1cc(C)sc1NC(=O)C1CC(=O)NN1Cc1ccccc1 (stereo unspecified) as the compound, how does the Potency read?
A: Its Potency is 1410 nM (active).

Q: With COc1ccc(CCNC(=O)COc2ccc(S(=O)(=O)NC3CCCCC3)cc2Cl)cc1OC as the compound, how does the Potency read?
A: The Potency was 3970 nM (active).

Q: Which Potency does the source give for Cc1ccc(C(=O)NC2CCCc3c2cnn3-c2ccc(F)cc2F)cn1 (stereo unspecified) here?
A: Its Potency is 3970 nM (active).

Q: For CNC(=O)c1sc2nc(-c3ccc(OC)cc3)cn2c1C, which Potency is on record?
A: The Potency was 15800 nM (active).

Q: Which Potency does the source give for CCOc1ccc(CCNC(=O)COC(=O)C2CCN(c3ccc(C(F)(F)F)cn3)CC2)cc1OCC here?
A: The Potency was “inactive”.

Q: With Cc1ccc(C(C(=O)NC2CCCCC2)N(Cc2ccco2)C(=O)Cc2c[nH]c3ccccc23)o1 (stereo unspecified) as the compound, how does the Potency read?
A: Its Potency is 4450 nM (active).

Q: Which Potency does the source give for Cn1nc(C(C)(C)C)cc1C(=O)NCc1ccc2c(c1)OCO2 here?
A: Its Potency is 2500 nM (active).

Q: For CCC(C)(C)NC(=O)C(c1cccn1C)N(Cc1ccc(OC)cc1)C(=O)Cn1nnc2ccccc21 (stereo unspecified), which Potency is on record?
A: The Potency was 2500 nM (active).

Q: For O=C(NC1CCCc2c1cnn2-c1ccc(F)cc1F)c1ccccn1 (stereo unspecified), which Potency is on record?
A: Its Potency is 11.2 nM (active).

Q: For O=C(NC1CCCc2c1cnn2-c1ccccc1F)c1ccccn1 (stereo unspecified), which Potency is on record?
A: Its Potency is 7.9 nM (active).

Q: For CCN(CC)S(=O)(=O)c1cccc(NC(=O)CNc2cccc(S(=O)(=O)N3CCCC3)c2)c1, which Potency is on record?
A: The Potency was 1990 nM (active).

Q: For CCOc1ccc(CCNC(=O)COC(=O)c2ccc(Cl)nc2)cc1OCC, which Potency is on record?
A: The Potency was “inactive”.

Q: For CCN(CC)C(=O)c1sc2nc(-c3cccs3)cc(-c3cccs3)c2c1N, which Potency is on record?
A: Its Potency is 7910 nM (active).

Q: With CCOc1ccc(CCNC(=O)COC(=O)COc2cc(C)cc(C)c2)cc1OCC as the compound, how does the Potency read?
A: Its Potency is “inactive”.

Q: With COc1ccc(NC(=O)NC2(C(=O)N3CCOCC3)CCCCC2)cc1 as the compound, how does the Potency read?
A: The Potency was “inactive”.
